About 83,000 compounds went through this panel and 20% of them were active in at least one assay; those are over-represented in the sample as a whole.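 Note: values are percent growth. 100 is the growth of untreated cells, values between 100 and 0 indicate rising inhibition; between -100 and 0 indicates cell death.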 Unmarked numbers belong to inactive results. The source made the active and inactive calls. Rule for the calls: active = growth percent below 10; inactive = the rest.

Test in all cases: NCI-60 one-dose screen, 48 h (100 = growth as untreated, 0 = no growth, -100 = all killed)
The subject of one assay is NCI-H23 lung. The settings on record: 10 µM unless noted.
A further assay relates to HOP-62 NSCLC. The following applies: 10 µM unless noted.
The next assay deals with NCI-H460 lung. The settings on record: 10 µM unless noted.
For a further assay, the system named is A549/ATCC NSCLC. The settings on record: 10 µM unless noted.
The next assay has as its system K-562 leukemia. The settings on record: 10 µM unless noted.
The test system of the next assay is RXF 393 renal. The following applies: 10 µM unless noted.
A further assay has as its system SF-295 CNS. The following applies: 10 µM unless noted.
For another assay, the system named is UACC-257 melanoma. The following applies: 10 µM unless noted.
In another assay the test system is U251 CNS. The following applies: 10 µM unless noted.
The next assay relates to LOX IMVI melanoma. The following applies: 10 µM unless noted.
In the next assay the test system is SK-MEL-28 melanoma. The settings on record: 10 µM unless noted.
The subject of the next assay is SK-MEL-2 melanoma. The following applies: 10 µM unless noted.
Another assay has as its system UO-31 renal. The following applies: 10 µM unless noted.
In a further assay the test system is TK-10 renal. The following applies: 10 µM unless noted.
The subject of another assay is A498 renal. The following applies: 10 µM unless noted.
The next assay concerns HL-60(TB) leukemia. The settings on record: 10 µM unless noted.
Another assay concerns SR leukemia. The following applies: 10 µM.
Another assay relates to OVCAR-4 ovarian. The following applies: 10 µM unless noted.
A further assay has as its system BT-549 breast. The settings on record: 10 µM.
For another assay, the system named is HCC-2998 colon. The following applies: 10 µM unless noted.

For `O=CC(Br)C(Br)c1ccccc1` (centres undefined), the growth was 104% with NCI-H23 lung; 107% with HOP-62 NSCLC; 102% in the assay on NCI-H460 lung; 97.6% with A549/ATCC NSCLC; 41.2% with K-562 leukemia; 86.8% in the assay with RXF 393 renal. Besides, the growth is 97.9% in the assay with SF-295 CNS; 93.8% in the assay with UACC-257 melanoma; 102% in the assay with U251 CNS; 56.2% in the assay with LOX IMVI melanoma; 93.7% in the assay with SK-MEL-28 melanoma; 112% in the assay on SK-MEL-2 melanoma. The growth in the assay with UO-31 renal was 74.1%; in the assay with TK-10 renal, 106%; in the assay on A498 renal, 102%; with HL-60(TB) leukemia, 26.3%; in the assay with SR leukemia, 16.1%; in the assay with OVCAR-4 ovarian, 104%. For the same compound, the growth in the assay on BT-549 breast is 99.7%; in the assay with HCC-2998 colon it was 106%.

Take `CC(C)(C)N(Cc1ccccc1)N=O`: the growth was 102% in the assay with NCI-H23 lung; 99.4% in the assay on HOP-62 NSCLC; 107% in the assay with NCI-H460 lung; 93.9% with A549/ATCC NSCLC; 101% with K-562 leukemia; 93.1% in the assay with RXF 393 renal. Also, the growth in the assay on SF-295 CNS was 100%; with UACC-257 melanoma, 92.1%; with U251 CNS it was 99.3%; in the assay on LOX IMVI melanoma it was 93.7%; in the assay on SK-MEL-28 melanoma, 106%; in the assay on SK-MEL-2 melanoma, 94.6%. The growth in the assay on UO-31 renal was 96.7%; in the assay on TK-10 renal it was 102%; in the assay with A498 renal, 95.4%; in the assay with HL-60(TB) leukemia, 106%; in the assay on OVCAR-4 ovarian, 98.2%; with BT-549 breast, 102%. The growth with HCC-2998 colon is 110%.

Consider `O=C(O)C1(Br)CC12c1ccccc1-c1ccccc12` (centres undefined), for which the growth in the assay on NCI-H23 lung was 97.1%; with NCI-H460 lung, 111%; in the assay on A549/ATCC NSCLC, 98.4%; in the assay on K-562 leukemia, 86.6%; in the assay with RXF 393 renal, 99.5%; with UACC-257 melanoma, 94.8%. In addition, the growth with LOX IMVI melanoma is 96.1%; with SK-MEL-28 melanoma, 114%; in the assay with SK-MEL-2 melanoma, 110%; with UO-31 renal, 82.4%; with TK-10 renal it was 88%; with HL-60(TB) leukemia, 94%. Also, the growth with SR leukemia was 88.9%; in the assay on OVCAR-4 ovarian it was 107%; with BT-549 breast, 94.9%; in the assay on HCC-2998 colon, 106%.

With `n1nc(-c2nonc2-c2nn[nH]n2)n[nH]1`, the growth with NCI-H23 lung was 102%; in the assay with HOP-62 NSCLC, 112%; in the assay with NCI-H460 lung it was 109%; in the assay with A549/ATCC NSCLC, 95.2%; with K-562 leukemia, 106%; with RXF 393 renal, 93.7%. For the same compound, the growth was 94.5% in the assay with SF-295 CNS; 100% in the assay on UACC-257 melanoma; 101% in the assay with U251 CNS; 103% in the assay with LOX IMVI melanoma; 106% with SK-MEL-28 melanoma; 115% in the assay with SK-MEL-2 melanoma. The growth in the assay with UO-31 renal is 92.5%; in the assay with TK-10 renal it was 110%; in the assay with A498 renal it was 81.9%; in the assay on HL-60(TB) leukemia, 105%; in the assay with SR leukemia, 92.5%; in the assay on OVCAR-4 ovarian, 102%. Besides, the results for the growth with BT-549 breast and in the assay with HCC-2998 colon were 103% and 106%, respectively.

On to `CC1([N+](=O)[O-])COP(=O)(Nc2ccc(F)cc2)OC1` (centres undefined), for which the growth in the assay on NCI-H23 lung was 96.4%; in the assay with NCI-H460 lung it was 106%; with A549/ATCC NSCLC it was 98.5%; in the assay with K-562 leukemia, 103%; in the assay with RXF 393 renal, 100%; with SF-295 CNS, 106%. For the same compound, the growth in the assay on UACC-257 melanoma is 101%; in the assay on LOX IMVI melanoma it was 84.2%; in the assay with SK-MEL-28 melanoma, 116%; in the assay on SK-MEL-2 melanoma it was 98%; with UO-31 renal, 73.9%; with TK-10 renal, 95.1%. Also, the growth with HL-60(TB) leukemia was 90.4%; with SR leukemia, 84.2%; with OVCAR-4 ovarian, 113%; in the assay on BT-549 breast it was 96.8%; in the assay with HCC-2998 colon, 99.5%.

Turning to `Clc1ccc(SSC(Cl)(Cl)Cl)cc1`, the growth was 106% in the assay with HOP-62 NSCLC; 101% in the assay on NCI-H460 lung; 100% in the assay on A549/ATCC NSCLC; 112% in the assay with K-562 leukemia; 112% in the assay on RXF 393 renal; 103% in the assay with SF-295 CNS. The growth in the assay on UACC-257 melanoma was 112%; in the assay on U251 CNS it was 98.6%; with LOX IMVI melanoma it was 103%; with SK-MEL-28 melanoma, 120%; in the assay with SK-MEL-2 melanoma, 123%; with UO-31 renal it was 99.9%. Moreover, the growth with A498 renal is 111%; in the assay with HL-60(TB) leukemia it was 113%; with SR leukemia it was 107%; in the assay with OVCAR-4 ovarian, 108%; with BT-549 breast it was 121%; in the assay with HCC-2998 colon, 110%.

As to `CC[C@]12C=CCN3CC[C@@]4(c5ccc(OC)cc5N(C)[C@H]4[C@@](O)(C(=O)OC)[C@@H]1OC(=O)CCCN1CCN(CCCC(=O)O[C@@H]4[C@]5(CC)C=CCN6CC[C@@]7(c8ccc(OC)cc8N(C)[C@H]7[C@@]4(O)C(=O)OC)[C@@H]65)CC1)[C@@H]32`, the growth with NCI-H23 lung was -80.6% (active); with HOP-62 NSCLC it was -82.5% (active); in the assay on NCI-H460 lung, -80.3% (active); in the assay on A549/ATCC NSCLC, -81.4% (active); in the assay on K-562 leukemia it was -62% (active); in the assay on RXF 393 renal, -88.5% (active). Besides, the growth in the assay with SF-295 CNS was -85.9% (active); with UACC-257 melanoma, -87.6% (active); in the assay on U251 CNS, -83.7% (active); with LOX IMVI melanoma, -89.1% (active); in the assay with SK-MEL-28 melanoma, -91.6% (active); in the assay with SK-MEL-2 melanoma, -75.7% (active). The growth in the assay on UO-31 renal is -88.8% (active); in the assay with TK-10 renal it was -87.9% (active); in the assay with A498 renal it was -58.2% (active); with HL-60(TB) leukemia, -66.6% (active); in the assay with OVCAR-4 ovarian, -47.4% (active); in the assay with BT-549 breast it was -88.3% (active). Further, in the assay with HCC-2998 colon, the growth is -86.6% (active).

Take `O=C(N/N=C/c1ccc([N+](=O)[O-])o1)c1cc([N+](=O)[O-])cc([N+](=O)[O-])c1O`: the growth is 94.1% in the assay on NCI-H23 lung; 105% in the assay on NCI-H460 lung; 102% in the assay with A549/ATCC NSCLC; 102% with RXF 393 renal; 104% with SF-295 CNS; 99.2% in the assay with UACC-257 melanoma. For the same compound, the growth in the assay with U251 CNS was 91.8%; in the assay on LOX IMVI melanoma it was 84.5%; in the assay on SK-MEL-28 melanoma it was 113%; in the assay on UO-31 renal, 80%; with TK-10 renal, 121%; with A498 renal, 79.7%. Further, the growth with HL-60(TB) leukemia was 93.5%; with SR leukemia, 70.7%; in the assay with OVCAR-4 ovarian it was 106%; in the assay on BT-549 breast it was 103%; with HCC-2998 colon it was 102%.

For the compound `CC[C@@]1(C2O[C@@H](C3O[C@@](O)(CC)[C@H](C)C[C@@H]3C)C[C@@H]2C)CC[C@H]([C@]2(C)CCC3(C[C@H](O)[C@@H](C)[C@@H]([C@H](C)[C@@H](OC)[C@H](C)C(=O)O)O3)O2)O1` (some centres undefined), the growth with NCI-H23 lung is 16.5%; in the assay on A549/ATCC NSCLC, 17.6%; in the assay with UACC-257 melanoma it was 20.7%; in the assay with SK-MEL-28 melanoma, 29.5%; in the assay on TK-10 renal it was 49.1%; in the assay with A498 renal it was 42.7%. Besides, the figures for the growth with OVCAR-4 ovarian and in the assay with BT-549 breast were 29.7% and 32.5%, respectively.

For the origin of these results see PubChem BioAssay (NCI).
